Source: PubChem BioAssay (NCI)
Compounds without any hit were thinned out: in the full panel of roughly 83,000, 20% have a hit.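 Assay: single dose, 48 h. Readout: percent growth (0 = no net growth; negative = cell death). Active: <10.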

Experiments:
Assay in all cases: NCI-60 one-dose screen, 48 h (100 = growth as untreated, 0 = no growth, -100 = all killed)
Conditions in all cases: 10 µM unless noted
NCI-H23 lung = system: NCI-H23 lung
NCI-H226 lung = system: NCI-H226 lung
NCI-H322M lung = system: NCI-H322M lung
HOP-62 NSCLC = system: HOP-62 NSCLC
NCI-H460 lung = system: NCI-H460 lung
HOP-92 NSCLC = system: HOP-92 NSCLC
NCI-H522 lung = system: NCI-H522 lung
A549/ATCC NSCLC = system: A549/ATCC NSCLC
786-0 renal = system: 786-0 renal
COLO 205 colon = system: COLO 205 colon
DU-145 prostate = system: DU-145 prostate
K-562 leukemia = system: K-562 leukemia
MDA-MB-231 breast = system: MDA-MB-231 breast
RXF 393 renal = system: RXF 393 renal
SF-268 CNS = system: SF-268 CNS
SF-539 CNS = system: SF-539 CNS
UACC-257 melanoma = system: UACC-257 melanoma
M14 melanoma = system: M14 melanoma
SF-295 CNS = system: SF-295 CNS
MALME-3M melanoma = system: MALME-3M melanoma

Measured: growth

CC(O)C(F)(F)C(F)(F)C(F)(F)F (stereo not drawn)
inactive: NCI-H23 lung 111% | NCI-H226 lung 102% | NCI-H322M lung 114% | HOP-62 NSCLC 104% | NCI-H460 lung 110% | HOP-92 NSCLC 117% | NCI-H522 lung 93.8% | A549/ATCC NSCLC 110% | 786-0 renal 102% | COLO 205 colon 116% | DU-145 prostate 119% | K-562 leukemia 111% | MDA-MB-231 breast 118% | RXF 393 renal 103% | SF-268 CNS 115% | SF-539 CNS 96.6% | UACC-257 melanoma 107% | M14 melanoma 103%

CCOC(=N)CC(=O)Nc1cccc(C)c1Cl
inactive: NCI-H23 lung 100% | NCI-H226 lung 84.5% | NCI-H322M lung 99.6% | HOP-62 NSCLC 102% | NCI-H460 lung 105% | HOP-92 NSCLC 89.1% | NCI-H522 lung 110% | A549/ATCC NSCLC 106% | 786-0 renal 106% | COLO 205 colon 100% | DU-145 prostate 107% | K-562 leukemia 122% | MDA-MB-231 breast 89.5% | RXF 393 renal 97.5% | SF-268 CNS 101% | SF-295 CNS 97.2% | SF-539 CNS 99.6% | UACC-257 melanoma 103% | M14 melanoma 94.9%

CCCCN(C(=O)CC)c1ccccc1
inactive: NCI-H23 lung 99.9% | NCI-H226 lung 107% | NCI-H322M lung 97.9% | HOP-62 NSCLC 105% | NCI-H460 lung 103% | HOP-92 NSCLC 109% | NCI-H522 lung 95.3% | A549/ATCC NSCLC 96.5% | 786-0 renal 99.2% | COLO 205 colon 99.7% | DU-145 prostate 99.7% | MALME-3M melanoma 100% | MDA-MB-231 breast 105% | RXF 393 renal 115% | SF-268 CNS 98.6% | SF-295 CNS 99.8% | SF-539 CNS 100% | UACC-257 melanoma 95.5% | M14 melanoma 91.8%

O=C1NC(=O)/C(=C\c2ccncc2)N1
inactive: NCI-H23 lung 102% | NCI-H226 lung 99.8% | NCI-H322M lung 107% | HOP-62 NSCLC 94.2% | NCI-H460 lung 102% | HOP-92 NSCLC 85.7% | NCI-H522 lung 94.7% | A549/ATCC NSCLC 106% | 786-0 renal 106% | COLO 205 colon 103% | K-562 leukemia 117% | MALME-3M melanoma 103% | MDA-MB-231 breast 99.1% | RXF 393 renal 102% | SF-268 CNS 97.6% | SF-295 CNS 104% | SF-539 CNS 92.7% | UACC-257 melanoma 97.7% | M14 melanoma 92.6%

Nc1ncnc2c1ncn2C1OC(CO)C2OC21 (stereo not drawn)
inactive: NCI-H23 lung 107% | NCI-H226 lung 93.8% | NCI-H322M lung 118% | HOP-62 NSCLC 96.6% | NCI-H460 lung 109% | HOP-92 NSCLC 102% | NCI-H522 lung 94.6% | A549/ATCC NSCLC 102% | 786-0 renal 108% | COLO 205 colon 107% | DU-145 prostate 113% | K-562 leukemia 104% | MDA-MB-231 breast 112% | RXF 393 renal 103% | SF-268 CNS 104% | SF-295 CNS 106% | SF-539 CNS 110% | UACC-257 melanoma 98.6% | M14 melanoma 102%

Cc1cccc(C)c1NC(=S)/N=C\c1c(O)[nH]c(=O)[nH]c1=O
inactive: NCI-H23 lung 104% | NCI-H226 lung 100% | NCI-H322M lung 98.5% | HOP-62 NSCLC 87.7% | NCI-H460 lung 105% | HOP-92 NSCLC 102% | NCI-H522 lung 86.4% | A549/ATCC NSCLC 79.4% | 786-0 renal 101% | COLO 205 colon 103% | DU-145 prostate 111% | MDA-MB-231 breast 96.6% | RXF 393 renal 108% | SF-268 CNS 98% | SF-295 CNS 97.9% | SF-539 CNS 112% | UACC-257 melanoma 81.8% | M14 melanoma 98.4%

O=C(OCc1ccccc1)n1nnc2ccccc21
inactive: NCI-H23 lung 115% | NCI-H226 lung 108% | NCI-H322M lung 105% | HOP-62 NSCLC 110% | NCI-H460 lung 109% | HOP-92 NSCLC 116% | NCI-H522 lung 100% | A549/ATCC NSCLC 102% | 786-0 renal 98.7% | COLO 205 colon 111% | DU-145 prostate 112% | K-562 leukemia 107% | MDA-MB-231 breast 96.6% | RXF 393 renal 113% | SF-268 CNS 104% | SF-295 CNS 99.2% | SF-539 CNS 105% | UACC-257 melanoma 97.2% | M14 melanoma 98.7%

CC(C)(C)[Si](C)(C)OCC1OC(n2cnc3c(N)ncnc32)CC1OS(C)(=O)=O (stereo not drawn)
inactive: NCI-H23 lung 106% | NCI-H226 lung 101% | NCI-H322M lung 109% | HOP-62 NSCLC 104% | NCI-H460 lung 105% | HOP-92 NSCLC 98.5% | NCI-H522 lung 99% | A549/ATCC NSCLC 99.4% | 786-0 renal 103% | COLO 205 colon 110% | DU-145 prostate 105% | K-562 leukemia 105% | MDA-MB-231 breast 102% | RXF 393 renal 102% | SF-268 CNS 97.9% | SF-295 CNS 110% | SF-539 CNS 108% | UACC-257 melanoma 94.7% | M14 melanoma 104%

CC(=O)NCNC(C)=O
inactive: NCI-H23 lung 113% | NCI-H226 lung 99.8% | NCI-H322M lung 110% | HOP-62 NSCLC 108% | NCI-H460 lung 113% | HOP-92 NSCLC 150% | NCI-H522 lung 119% | A549/ATCC NSCLC 96.7% | 786-0 renal 109% | COLO 205 colon 118% | DU-145 prostate 118% | K-562 leukemia 112% | MDA-MB-231 breast 118% | RXF 393 renal 108% | SF-268 CNS 110% | SF-539 CNS 91.3% | UACC-257 melanoma 95.4% | M14 melanoma 111%
